Data published in PubChem BioAssay (NCI).
This is part of a sample that, as a whole, favours compounds with a hit. Of some 79,000 tested, about 15% had one in any assay. Active and inactive are the calls of the source. No stated cut-off is given here; in the data, active means growth inhibition above about 70%; inactive means the rest.

Assay: NCI Yeast Anticancer Drug Screen. Data for the bub3 strain (AID 167)
Conditions: S. cerevisiae bub3 mutant strain, at 3.7 µM, active compounds read high
Procedure, shortened: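 Yeast carrying a defined mutation is treated with each compound, and growth is compared with that of vehicle-exposed cells to give inhibition.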

| SMILES | growth inhibition |
| --- | --- |
| COc1ccc(/C=C2\SC(=S)N(/C=C/c3nc4ccccc4[nH]c3=O)C2=O)cc1OC | 4% (inactive) |
| N#CN=Nc1cc(Cl)c(N=NC#N)cc1Cl | 2% (inactive) |
| Cc1ccc(S(=O)(=O)Oc2cc(Cl)c(Cl)cc2Cl)cc1 | 3% (inactive) |
| c1ccc2c(c1)Oc1cccc3cccc-2c13 | -6% (inactive) |
| O=C(c1ccc(Cl)cc1Cl)C(Cl)Cl | -11% (inactive) |
| CC(C)C1=CCC2C(=C1)CCC1C(C)(C(=O)O)CCCC21C (centres undefined) (tested in a mixture with another compound) | 11% (inactive) |
| COc1cc(/C=C2\CCc3ccccc3C2=O)cc(OC)c1OC | -13% (inactive) |
| CC(=O)[O][Bi]([c]1ccccc1)[c]1ccccc1 | 13% (inactive) |
| S=C(N/N=C/c1ccccn1)Nc1ccc(Cl)cc1 | 0% (inactive) |
| COc1cc(CC2CC(c3ccc4c(c3)OCO4)OC2=O)cc(OC)c1OC (centres undefined) | 28% (inactive) |
| CNC1C(OC2C(OC3C(O)C(O)C(N=C(N)N)C(O)C3N=C(N)N)OC(C)C2(O)CO)OC(CO)C(O)C1O (centres undefined) | -1% (inactive) |
| NNC(=O)CCc1ccc2ccc3ccccc3c2c1 | -4% (inactive) |
| Oc1ccc2ccccc2c1C(c1ccc(Cl)cc1)c1c(O)ccc2ccccc12 | -15% (inactive) |
| CCCCN(CCCC)CCSc1ccc(Cl)cc1 | -5% (inactive) |
| CCC(C)COC(=O)c1ccc(N=Cc2ccc(C=Nc3ccc(C(=O)OCC(C)CC)cc3)cc2)cc1 (centres undefined) | 3% (inactive) |
| CC1(C)C(=O)OC(n2cc(F)c(=O)[nH]c2=O)C1=O (centres undefined) | 21% (inactive) |
| O=[N+]([O-])CC(SCc1ccccc1)c1ccc2c(c1)OCO2 (centres undefined) | 13% (inactive) |
| COc1cc2c(cc1[N+](=O)[O-])C(=O)C(Br)(Br)CCC2 | 36% (inactive) |
| OCC1OC(OCC(O)C(O)C(O)C(/C=N/Nc2ccccc2)=N/Nc2ccccc2)C(O)C(O)C1O (centres undefined) | 9% (inactive) |
| COc1ccc(N=C2C(=O)Nc3ccc(Br)cc32)cc1 | -7% (inactive) |
| Cn1c(=O)c2ccccc2c2ccccc21 | -2% (inactive) |
| CC[n+]1ccc2c(C)c3[nH]c4ccc(O)cc4c3c(C)c2c1 | -16% (inactive) |
| CC(=O)ON1C(=O)c2cccc3cccc(c23)C1=O | 10% (inactive) |
| COc1ccc2ccc3ccccc3c2c1C=O | 0% (inactive) |
| OC1CCCc2c1cc1ccc3cccc4ccc2c1c34 (centres undefined) | -3% (inactive) |

Same assay, conditions: S. cerevisiae bub3 mutant strain, at 5.0 µM (retest, dose inferred, filed as 0.5), active compounds read high

| SMILES | growth inhibition |
| --- | --- |
| CCN(CC)CC[n+]1ccc2c(C)c3[nH]c4ccc(O)cc4c3c(C)c2c1 | 8% (inactive) |
| O=[n+]1c2ccc(Cl)cc2n([O-])c2ccc(Cl)cc21 | 11% (inactive) |
| CCOP(=O)(OCC)C(Cc1ccccc1)N=C(c1ccccc1)c1ccccc1 (centres undefined) | -7% (inactive) |
| CC[C@@]1(O)C(=O)OCc2c1cc1n(c2=O)Cc2cc3c(N)cccc3nc2-1 | -1% (inactive) |
| COC1C=COC2(C)Oc3c(C)c(O)c4c(c3C2=O)/C(=N/C2CCC(O)OC2C)C=C(NC(=O)/C(C)=C\C(=O)C2CC2C(O)C(C)C(O)C(C)C(OC(C)=O)C1C)C4=O (centres undefined) | -19% (inactive) |
| COc1cc2c(c(OC)c1OC)-c1c(cc3c(c1OC)OCO3)CC(C)C(C)(O)C2OC(=O)c1ccccc1 (centres undefined) | -2% (inactive) |
| O=c1ssc2ncccc12 | 23% (inactive) |
| O=C1C2C(C(=O)N1c1ccc(OCc3ccccc3)cc1)C1c3ccccc3C2C2CCCCN21 (centres undefined) | -5% (inactive) |
| COc1ccc(-c2cn(-c3ccc(I)cc3)c3ncnc(N)c23)cc1 | 12% (inactive) |
| CCOC(=O)C(NC(=O)c1ccccc1)(N1CCN(c2cc3c(cc2F)c(=O)c(C(=O)O)cn3C2CC2)CC1)C(F)(F)F (centres undefined) | -15% (inactive) |
| C/C(=N\O)C1CC2C=C(C#N)C1N(Cc1ccccc1)C2 (centres undefined) | -3% (inactive) |
| CC/C(=C(\c1ccccc1)c1ccc(OCCN(C)C)cc1)c1ccccc1 | 24% (inactive) |
| COc1ccccc1N=NC(C(=O)c1ccccc1)C(=O)c1ccccc1 | 5% (inactive) |
| CC(O)C(O)C(O)C(/C=N\Nc1ccccc1)=N/Nc1ccccc1 (centres undefined) | -7% (inactive) |
| COc1ccc(/C=C2\SC(=S)N(/C=C/c3nc4ccccc4[nH]c3=O)C2=O)cc1OC | -14% (inactive) |
| N#CN=Nc1cc(Cl)c(N=NC#N)cc1Cl | -1% (inactive) |
| Cc1ccc(S(=O)(=O)Oc2cc(Cl)c(Cl)cc2Cl)cc1 | 4% (inactive) |
| c1ccc2c(c1)Oc1cccc3cccc-2c13 | -5% (inactive) |
| O=C(c1ccc(Cl)cc1Cl)C(Cl)Cl | -4% (inactive) |
| CC(C)C1=CCC2C(=C1)CCC1C(C)(C(=O)O)CCCC21C (centres undefined) (tested in a mixture with another compound) | 29% (inactive) |

| SMILES | growth inhibition |
| --- | --- |
| COc1cc(/C=C2\CCc3ccccc3C2=O)cc(OC)c1OC | -3% (inactive) |
| CC(=O)[O][Bi]([c]1ccccc1)[c]1ccccc1 | 22% (inactive) |
| S=C(N/N=C/c1ccccn1)Nc1ccc(Cl)cc1 | 19% (inactive) |
| COc1cc(CC2CC(c3ccc4c(c3)OCO4)OC2=O)cc(OC)c1OC (centres undefined) | 24% (inactive) |
| CNC1C(OC2C(OC3C(O)C(O)C(N=C(N)N)C(O)C3N=C(N)N)OC(C)C2(O)CO)OC(CO)C(O)C1O (centres undefined) | 5% (inactive) |
| NNC(=O)CCc1ccc2ccc3ccccc3c2c1 | -11% (inactive) |
| Oc1ccc2ccccc2c1C(c1ccc(Cl)cc1)c1c(O)ccc2ccccc12 | 29% (inactive) |
| CCCCN(CCCC)CCSc1ccc(Cl)cc1 | 5% (inactive) |
| CCC(C)COC(=O)c1ccc(N=Cc2ccc(C=Nc3ccc(C(=O)OCC(C)CC)cc3)cc2)cc1 (centres undefined) | 3% (inactive) |
| CC1(C)C(=O)OC(n2cc(F)c(=O)[nH]c2=O)C1=O (centres undefined) | 45% (inactive) |
| O=[N+]([O-])CC(SCc1ccccc1)c1ccc2c(c1)OCO2 (centres undefined) | 89% (active) |
| COc1cc2c(cc1[N+](=O)[O-])C(=O)C(Br)(Br)CCC2 | 42% (inactive) |
| OCC1OC(OCC(O)C(O)C(O)C(/C=N/Nc2ccccc2)=N/Nc2ccccc2)C(O)C(O)C1O (centres undefined) | 12% (inactive) |
| COc1ccc(N=C2C(=O)Nc3ccc(Br)cc32)cc1 | 32% (inactive) |
| Cn1c(=O)c2ccccc2c2ccccc21 | -69% (inactive) |
| CC[n+]1ccc2c(C)c3[nH]c4ccc(O)cc4c3c(C)c2c1 | -8% (inactive) |
| CC(=O)ON1C(=O)c2cccc3cccc(c23)C1=O | 69% (inactive) |
| COc1ccc2ccc3ccccc3c2c1C=O | 5% (inactive) |
| OC1CCCc2c1cc1ccc3cccc4ccc2c1c34 (centres undefined) | 4% (inactive) |
